Assay results: the supplement of paper PMC11172423
Unmarked numbers belong to inactive results.

The molecules below were run on Madurella mycetomatis MM55 (assay: growth relative to untreated control; higher = less inhibition, active = 20 or less). Conditions: 25 µM.
Experimental: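 Hyphal fragments of M. mycetomatis MM55 or F. senegalensis CBS197.79 in RPMI 1640/MOPS were exposed to each MMV COVID Box or Global Health Priority Box compound at 100 or 25 µM for 7 days at 37 °C. Viability was read with MTS (490 nm, M. mycetomatis) or resazurin (600 nm, F. senegalensis), background-corrected with a medium-only control and expressed as % growth relative to the untreated growth control. Inhibition of more than 80% was taken as growth inhibition.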

| SMILES | growth |
| --- | --- |
| CC1(C)C(C=C(Cl)Cl)C1C(=O)OC(C#N)c1ccc(F)c(Oc2ccccc2)c1 (stereo not given) | 115% |
| CNC(=O)Oc1ccccc1OC(C)C | 120% |
| CNC(=O)O/N=C(/C)SC | 112% |
| CN1COCN(Cc2cnc(Cl)s2)/C1=N/[N+](=O)[O-] | 87.9% |
| C[C@@H]1O[C@@H](O[C@@H]2C=C3CC[C@@H]4[C@H](CC[C@]5(C)[C@@H](c6ccc(=O)oc6)CC[C@]45O)[C@@]3(C)CC2)[C@H](O)[C@H](O)[C@H]1O | 93.2% |
| CC(C)(C)Nc1cc2c(cn1)nc(Nc1cc(Cl)cc(C(F)(F)F)c1)n2C1CCNC1 (stereo not given) | 8.45% (active) |
| CN/C(=N\[N+](=O)[O-])NCc1cnc(Cl)s1 | 112% |
| COc1ccc(Cc2nccc3cc(OC)c(OC)cc23)cc1OC | 78% |
| O=[N+]([O-])/C=C1\NCCCS1 | 94% |
| CCS(=O)c1c(C#N)nn(-c2c(Cl)cc(C(F)(F)F)cc2Cl)c1N (stereo not given) | 91.7% |
| O=C(NC(=O)c1c(F)cccc1F)Nc1ccc(Cl)c(Oc2ncc(C(F)(F)F)cc2Cl)c1 | 46.7% |
| CC1(C)C(C=C(Cl)Cl)C1C(=O)OCc1cccc(Oc2ccccc2)c1 (stereo not given) | 78.1% |
| COP(=S)(OC)Oc1ccc(Sc2ccc(OP(=S)(OC)OC)cc2)cc1 | 118% |
| CC[C@@H]1CCC[C@H](O[C@H]2CC[C@H](N(C)C)[C@@H](C)O2)[C@@H](C)C(=O)C2=C[C@@H]3[C@@H](C=C(C)[C@@H]4C[C@@H](O[C@@H]5O[C@@H](C)[C@H](OC)[C@@H](OC)[C@H]5OC)C[C@@H]34)[C@@H]2CC(=O)O1.CC[C@@H]1CCC[C@H](O[C@H]2CC[C@H](N(C)C)[C@@H](C)O2)[C@@H](C)C(=O)C2=C[C@@H]3[C@@H](C=C[C@@H]4C[C@@H](O[C@@H]5O[C@@H](C)[C@H](OC)[C@@H](OC)[C@H]5OC)C[C@@H]34)[C@@H]2CC(=O)O1 | 133% |
| CC1(C)C(/C=C(\Cl)c2ccc(Cl)cc2)C1C(=O)OC(C#N)c1ccc(F)c(Oc2ccccc2)c1 (stereo not given) | 119% |
| C=C(C)[C@H]1Cc2c(ccc3c2O[C@@H]2COc4cc(OC)c(OC)cc4[C@@H]2C3=O)O1 | 7.57% (active) |
| CCOP(=S)(OCC)Oc1cc(C)nc(C(C)C)n1 | 108% |
| O=C(NC(=O)c1ccccc1Cl)Nc1ccc(OC(F)(F)F)cc1 | 106% |
| COc1ccc(CCN2CCC(Nc3nc4ccccc4n3Cc3ccc(F)cc3)CC2)cc1 | 3.51% (active) |
| COc1cc(/C=N/c2c(SC(F)(F)F)c(C#N)nn2-c2c(Cl)cc(C(F)(F)F)cc2Cl)ccc1O | 21% |

Same assay, conditions: 100 µM

| SMILES | growth |
| --- | --- |
| CC1(C)C(C=C(Cl)Cl)C1C(=O)OC(C#N)c1ccc(F)c(Oc2ccccc2)c1 (stereo not given) | 146% |
| CNC(=O)Oc1ccccc1OC(C)C | 129% |
| CNC(=O)O/N=C(/C)SC | 137% |
| CN1COCN(Cc2cnc(Cl)s2)/C1=N/[N+](=O)[O-] | 126% |
| C[C@@H]1O[C@@H](O[C@@H]2C=C3CC[C@@H]4[C@H](CC[C@]5(C)[C@@H](c6ccc(=O)oc6)CC[C@]45O)[C@@]3(C)CC2)[C@H](O)[C@H](O)[C@H]1O | 82.8% |
| CC(C)(C)Nc1cc2c(cn1)nc(Nc1cc(Cl)cc(C(F)(F)F)c1)n2C1CCNC1 (stereo not given) | 7.09% (active) |
| CN/C(=N\[N+](=O)[O-])NCc1cnc(Cl)s1 | 127% |
| COc1ccc(Cc2nccc3cc(OC)c(OC)cc23)cc1OC | 83.4% |
| O=[N+]([O-])/C=C1\NCCCS1 | 122% |
| CCS(=O)c1c(C#N)nn(-c2c(Cl)cc(C(F)(F)F)cc2Cl)c1N (stereo not given) | 92.4% |
| O=C(NC(=O)c1c(F)cccc1F)Nc1ccc(Cl)c(Oc2ncc(C(F)(F)F)cc2Cl)c1 | 149% |
| CC1(C)C(C=C(Cl)Cl)C1C(=O)OCc1cccc(Oc2ccccc2)c1 (stereo not given) | 151% |
| COP(=S)(OC)Oc1ccc(Sc2ccc(OP(=S)(OC)OC)cc2)cc1 | 118% |
| CC[C@@H]1CCC[C@H](O[C@H]2CC[C@H](N(C)C)[C@@H](C)O2)[C@@H](C)C(=O)C2=C[C@@H]3[C@@H](C=C(C)[C@@H]4C[C@@H](O[C@@H]5O[C@@H](C)[C@H](OC)[C@@H](OC)[C@H]5OC)C[C@@H]34)[C@@H]2CC(=O)O1.CC[C@@H]1CCC[C@H](O[C@H]2CC[C@H](N(C)C)[C@@H](C)O2)[C@@H](C)C(=O)C2=C[C@@H]3[C@@H](C=C[C@@H]4C[C@@H](O[C@@H]5O[C@@H](C)[C@H](OC)[C@@H](OC)[C@H]5OC)C[C@@H]34)[C@@H]2CC(=O)O1 | 91.5% |
| CC1(C)C(/C=C(\Cl)c2ccc(Cl)cc2)C1C(=O)OC(C#N)c1ccc(F)c(Oc2ccccc2)c1 (stereo not given) | 119% |
| C=C(C)[C@H]1Cc2c(ccc3c2O[C@@H]2COc4cc(OC)c(OC)cc4[C@@H]2C3=O)O1 | 9.11% (active) |
| CCOP(=S)(OCC)Oc1cc(C)nc(C(C)C)n1 | 135% |
| O=C(NC(=O)c1ccccc1Cl)Nc1ccc(OC(F)(F)F)cc1 | 112% |
| COc1ccc(CCN2CCC(Nc3nc4ccccc4n3Cc3ccc(F)cc3)CC2)cc1 | 4.43% (active) |
| COc1cc(/C=N/c2c(SC(F)(F)F)c(C#N)nn2-c2c(Cl)cc(C(F)(F)F)cc2Cl)ccc1O | 53.9% |
